Experimental findings from PubChem BioAssay AID485273 (Sanford-Burnham Center for Chemical Genomics, 2010) are described below.

Screen size: about 330,000 compounds; about 1,500 (0.45%) were called active. No stated cut-off is given here; in the data, active means inhibition above about 45% (passing the limit was not always enough); inconclusive means no clear call, values can overlap the other calls. The entries come from a sample that favours actives as a whole.

This assay deals with Ubiquitin-conjugating enzyme E2 N (Homo sapiens) (UniProt P61088). The assay can be described thus: blockers of UBC13 ubiquitin chain synthesis – biochemical, TR-FRET, uHTS, primary screen (AID 485273). Particulars: UBC13 polyubiquitin chain formation, at 20 µM, stronger effect = higher value. On the technique in general: TR-FRET usually uses a lanthanide donor and a delayed reading to cut background.
Ubiquitin-conjugating enzyme E2 N (Homo sapiens), sequence (P61088 whole entry, looked up): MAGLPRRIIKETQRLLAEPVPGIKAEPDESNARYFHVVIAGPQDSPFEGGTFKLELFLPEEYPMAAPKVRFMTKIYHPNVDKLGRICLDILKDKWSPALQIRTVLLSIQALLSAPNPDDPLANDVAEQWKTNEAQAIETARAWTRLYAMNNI
For `C=C1c2c(Cl)ccc(O)c2C(O)=C2C(=O)[C@]3(O)C(O)=C(C(N)=O)C(=O)[C@@H](N(C)C)[C@@H]3[C@@H](O)C12` (some centres not stated), the inhibition – broadly, the change of the read-out against control, counted positive when it falls – is 57.1% (active).

As for `c1ccc(C2CNCc3c2ccc2ccccc32)cc1` (configuration not stated), the inhibition is 21.7% (inactive).

Regarding `CC(=O)c1ccc(OCCN2CCOCC2)cc1`, the inhibition is -16.1% (inactive).

For the molecule `CCOC(=O)c1ccc(COC(=O)CCc2nc(-c3ccccc3)c(-c3ccccc3)o2)cc1`, the inhibition was -0.9% (inactive).

For the molecule `O=C(O)c1ccc(F)c(S(=O)(=O)Nc2ccccc2)c1`, the inhibition was 4% (inactive).

On to `CC(OC(=O)CN1C(=O)C2CCCCC2C1=O)C(=O)Nc1ncc(Cl)cc1Cl` (configuration not stated), for which the inhibition is -6.5% (inactive).

For the molecule `COc1ccc(-c2nnc3ccc(SCc4ccccc4)nn23)cc1`, the inhibition was 49.1% (active).

In the case of `COc1ccccc1NC(=O)CSc1nnc(-c2ccoc2C)n1CCc1ccccc1`, the inhibition was 94.2% (active).

Consider `CC[C@@H](C)[C@H](NC(=O)CCc1c(C)c2cc3c4c(oc3c(C)c2oc1=O)CCCC4)C(=O)O`, for which the inhibition was 2.9% (inactive).

For the molecule `O=C(c1ccccc1)N1CCC(CC2CC(c3ccc(Cl)cc3)=NO2)(C(=O)NCC2CCCCC2)CC1` (configuration not stated), the inhibition was 4.7% (inactive).

For `Cc1ccc(NC(=O)c2cnc(SCC(=O)NCC3CCCO3)n(C)c2=O)cc1` (configuration not stated), the inhibition is 93.1% (active).

As for `CCOc1ccc2nc(N(CCCN(C)C)C(=O)c3ccc(C(=O)c4ccccc4)cc3)sc2c1`, the inhibition is 87.8% (active).

For `CCN(CC(=O)Nc1cc(Cl)ccc1C)C(=O)CSCc1ccc(C)cc1`, the inhibition was 0.3% (inactive).

Turning to `NC(N)=Nc1nc(-c2ccccc2)c2cc(Cl)ccc2n1`, the inhibition is 51.4% (active).

For `CC(C)CC1(C(=O)NCc2ccccn2)C=CCN1C(=O)c1ccccc1` (configuration not stated), the inhibition was 13% (inactive).

Take `CCOCCCNC(=O)c1cn(CC(C)C)c(=O)c2c1c1ccccc1n2C`: the inhibition is 51.1% (active).

Regarding `CC1CC(C)(C)n2c(O)c(N=NC(N)=S)c3cccc1c32` (configuration not stated), the inhibition is 92.1% (active).

Take `Cc1cc2oc3ccc(NCCC4CCCN4C)cc3c(=O)c2cc1C` (configuration not stated): the inhibition is 33.1% (inactive).

Turning to `C#CCOCCOCCOCCNc1nc(N2CCN(C(=O)Cn3cc(CCCCN)nn3)CC2)nc(N2CCN(C(=O)[C@H](CCCCN)n3cc(CCC(=O)O)nn3)CC2)n1`, the inhibition is 3.6% (inactive).

In the case of `O=C(O)CC1(CC(=O)Nc2cccc(C(F)(F)F)c2)CCCC1`, the inhibition is -1.1% (inactive).

With `Cc1cccc(Cn2cnc3c(N)c(C)c(C)cc32)c1`, the inhibition is 3.8% (inactive).

In the case of `C=CCn1c(=S)sc2c(=O)[nH]c(C)nc21`, the inhibition is -13.8% (inactive).

As for `CCC1(CC)Cc2ccccc2-c2nc(CCl)[nH]c(=O)c21`, the inhibition is 9% (inactive).

As to `Cc1cc(C)nc(N2C(=O)CC(Cc3ccccc3)C2=O)n1` (configuration not stated), the inhibition is -12.4% (inactive).

For the molecule `COc1ccc(C(CNC(=O)c2ccc(S(=O)(=O)Nc3ccccc3C)cc2)N2CCOCC2)cc1` (configuration not stated), the inhibition was -1.4% (inactive).

On to `CC(=O)Nc1ccc(NC(=O)c2sc3nc4c(c(-c5ccc(C)cc5)c3c2N)CCC4)cc1`, for which the inhibition is 54% (active).

As for `N#Cc1c(-c2ccc(Cl)cc2)c2c([nH]c1=S)CCCC2`, the inhibition was 47.4% (active).

In the case of `CCNC(=O)CCc1nc(-c2ccc(C)cc2)no1`, the inhibition was 0.3% (inactive).

Consider `COc1ccc2c(CC(=O)NNC(=O)c3ccccc3F)coc2c1`, for which the inhibition was 7.9% (inactive).

With `COc1ccc(N2CCN(CCNC(=O)Nc3cc(Cl)ccc3Cl)CC2)cc1`, the inhibition was 5.5% (inactive).

For `Cc1ccc(NC(=O)Cc2nnc(SCC(=O)Nc3nncs3)n2C)cc1`, the inhibition was -2.3% (inactive).

For `CCN1CCCC1CNC(=O)c1cc2c(=O)n(C)c3ccccc3c2n1C` (configuration not stated), the inhibition was 30.3% (inactive).

On to `CN(C)CCCN(C(=O)c1ccc(S(=O)(=O)N2CCCCCC2)cc1)c1nc2ccc(Br)cc2s1`, for which the inhibition is 67% (active).

`CCN1C(=S)N[C@@H](CCc2ccccc2)[C@H](C(=O)OC)[C@H]1C`: the inhibition is 4.5% (inactive).

For `Cc1ccc(N(C(=O)Cc2cccs2)C(C(=O)NCC2CCCO2)c2ccncc2)cc1` (configuration not stated), the inhibition was -4.7% (inactive).

With `Cc1ccc(N2C(=O)N3[C@@H]4c5ccccc5OC[C@@H]4[C@@H](c4ccccc4)[C@@]3(C)C2=O)cc1`, the inhibition was 6.8% (inactive).

For the molecule `COc1ccc(-n2nnnc2CNC(=O)c2ccc3ccccc3c2)cc1`, the inhibition is -2.4% (inactive).

For the molecule `Cc1ccc(-c2noc(CCC(=O)Nc3ccccc3N3CCN(C)CC3)n2)cc1`, the inhibition was 71.9% (active).

As for `Cc1cccc(N(C(=O)c2sc(C)nc2C)C(C(=O)NCC2CCCO2)c2ccccc2)c1` (configuration not stated), the inhibition was 2.5% (inactive).

On to `CN1CCN(C(=O)CCc2nc(-c3ccc(Cl)cc3)no2)CC1`, for which the inhibition is -0.3% (inactive).

Regarding `Cn1c(SCC(=O)C(C)(C)C)nnc1-c1ccccn1`, the inhibition was 2.2% (inactive).

As to `CC(C)(C)Oc1ccccc1Nc1nc(NCCO)nc(N2CCCC2)n1`, the inhibition was 8.7% (inactive).

On to `COC(=O)c1cc(N2CCNCC2)nc2ccccc12`, for which the inhibition was 17.5% (inactive).

Regarding `CCN(CC)CCNC(=O)CCCCCn1c(=O)[nH]c2cc(C(=O)OC)ccc2c1=O`, the inhibition is 9.7% (inactive).

With `COC(=O)[C@@H](Cc1ccccc1)NC(=O)NCCc1ccccc1`, the inhibition was 6.5% (inactive).

For the molecule `CN(C(=O)COC(=O)c1cc(=O)[nH]c2ccccc12)C1CCCCC1`, the inhibition was 5.6% (inactive).

Take `O=C(N/N=C/c1ccccc1O)/C(=C/c1ccccc1)CCO`: the inhibition was 4.1% (inactive).

As to `CC(C)NC(=O)C(c1ccc(F)cc1)N(C(=O)CCC(=O)Nc1ccccn1)c1ccccc1F` (configuration not stated), the inhibition is 2.6% (inactive).

Consider `COc1ccc(N(C(=O)c2snc(C(N)=O)c2N)C(C(=O)NC2CCCC2)c2ccco2)cc1OC` (configuration not stated), for which the inhibition was 80.3% (active).

Take `Cc1c(C(=O)Nc2ccccc2)sc2nc3n(c(=O)c12)CCCCC3`: the inhibition was -3% (inactive).

Turning to `CC1(C)NC(=O)N(CC(=O)Nc2cc(C(F)(F)F)cc(C(F)(F)F)c2)C1=O`, the inhibition was 0.4% (inactive).

On to `CC(C)(C)c1ccc(S(=O)(=O)N2CCN(C(=O)c3ccc4c(c3)C(=O)N(Cc3ccncc3)C4=O)CC2)cc1`, for which the inhibition was 6.4% (inactive).

For the molecule `CCC(C(=O)NC1CCCCC1)N(C(=O)c1snc(C(N)=O)c1N)c1ccc(OC)cc1OC` (configuration not stated), the inhibition is 14.4% (inactive).

Take `COc1ccc(C(CNC(=O)c2cccc(NS(=O)(=O)c3ccc(C)c(F)c3)c2)N2CCCC2)cc1` (configuration not stated): the inhibition was 55.5% (active).

Turning to `COc1c(O)cc2oc(-c3ccc(O)c(O)c3)cc(=O)c2c1O`, the inhibition is -3.7% (inactive).

Take `COc1ccccc1C(=O)N1C(CC(=O)Nc2ccccc2C)C(=O)NC2CCCCC21` (configuration not stated): the inhibition was -2.3% (inactive).

On to `FC(F)Oc1ccccc1C1CC(c2ccc(Br)s2)Nc2ncnn21` (configuration not stated), for which the inhibition is -2.2% (inactive).

With `CCOC(=O)C1(CCOc2ccccc2)CCN(Cc2cc(OC)c(O)cc2Cl)CC1`, the inhibition was 12% (inactive).

Consider `CC(Sc1nnnn1C1CCCCC1)C(=O)O` (configuration not stated), for which the inhibition was -4.9% (inactive).

Take `c1ccc(-n2nnnc2-c2cccnc2)cc1`: the inhibition was 16.1% (inactive).

Turning to `CCCC[C@@H]1CN=C(N)N1CCc1cc(C(F)(F)F)cc(C(F)(F)F)c1`, the inhibition is 66.9% (active).

For `O=S(=O)(c1ccccc1)N1CN(Cc2ccc(F)cc2)c2nc3ccccc3nc21`, the inhibition is -1.4% (inactive).

Consider `CCOc1cc(S(=O)(=O)NC2CC(C)(C)NC(C)(C)C2)ccc1F`, for which the inhibition was 7.3% (inactive).

As for `O=C(Cc1ccc(-n2c(=O)[nH]c3ccccc3c2=O)cc1)N1CCN(c2cccc(Cl)c2)CC1`, the inhibition was -5.1% (inactive).

Take `O=C(CSc1nnc(C2CC2)n1Cc1ccccc1)Nc1cccnc1Cl`: the inhibition was -7.4% (inactive).

Consider `Cn1cc(Cl)c(C(=O)NNC(=S)Nc2cccc(Cl)c2)n1`, for which the inhibition is -10.5% (inactive).

As to `Cc1nnc(SC(C)C(=O)Nc2ccc(S(=O)(=O)NC3CCCCC3)cc2)s1` (configuration not stated), the inhibition was -0.1% (inactive).

Consider `CN(C)[C@@H]1C(=O)C(C(N)=O)=C(O)[C@@]2(O)C(=O)C3=C(O)c4c(O)ccc(Cl)c4[C@@H](O)[C@H]3C[C@@H]12`, for which the inhibition is 6.5% (inactive).

On to `CC(=O)c1ccc(S(=O)(=O)Nc2ccc(C(=O)NCC(c3ccccc3)N(C)C)cc2)cc1` (configuration not stated), for which the inhibition was 1.5% (inactive).

With `CCN(CC)CCC(c1ccc2c(c1)OCO2)c1c(OC)cc(OC)c2c(-c3ccccc3)cc(=O)oc12` (configuration not stated), the inhibition is 32.1% (inactive).

For the molecule `COc1ccccc1NC(=O)CCN1CCN(c2ccc(Cl)cc2)CC1`, the inhibition is -6% (inactive).

For the molecule `O=C(NNC(=S)Nc1ccccc1)c1cccc(S(=O)(=O)N2CCOCC2)c1`, the inhibition was -21.6% (inactive).

On to `COc1cccc(N(C(=O)c2snc(C(N)=O)c2N)C(C(=O)NCC2CCCO2)c2c[nH]c3ccccc23)c1` (configuration not stated), for which the inhibition is 59.9% (active).

On to `CCN(CC)S(=O)(=O)c1cc(C(=O)Nc2ccccn2)ccc1C`, for which the inhibition was -8.9% (inactive).

For `COc1ccccc1C(=O)NC(CCSC)C(=O)NNC(=O)c1csc(N2CCOCC2)n1` (configuration not stated), the inhibition was 4.2% (inactive).

In the case of `COc1ccc(C(CNC(=O)c2cccc(S(=O)(=O)Nc3ccccc3Cl)c2)N2CCOCC2)cc1` (configuration not stated), the inhibition is 2.8% (inactive).

With `CCCCCn1c(=O)c(C(=O)OCC)c(Cl)c2ccccc21`, the inhibition was 5.7% (inactive).

Turning to `CCN(CC)CCNC(=O)c1ccc(NC(=O)c2cc(-c3ccncc3)nc3ccccc23)cc1`, the inhibition was 89.7% (active).

On to `O=C(Nc1ccc(F)cc1)C(=O)c1cn(CC(=O)N2CCOCC2)c2ccccc12`, for which the inhibition was -4.6% (inactive).

In the case of `c1ccc(-c2ccccc2OCCN2CCCCC2)cc1`, the inhibition is 5.8% (inactive).

Take `CCOC(=O)c1ccc(NC(=O)CCn2c(=O)oc3ccccc32)cc1`: the inhibition was 4.5% (inactive).

`CC(C)(C)NC(=O)C(c1ccc(Cl)cc1)N(CCO)C(=O)c1snc(C(N)=O)c1N` (configuration not stated): the inhibition was 5.2% (inactive).

Take `CCOC(=O)c1nnn(-c2nonc2OC)c1-c1ccccc1`: the inhibition is 1% (inactive).

Turning to `COc1cc(CNCc2ccc(OC)c3ccccc23)cc(OC)c1OC`, the inhibition is 5.5% (inactive).

Turning to `CC1CN(C(=O)CCC(=O)NC2CCN(Cc3ccccc3)CC2)c2ccccc2O1` (configuration not stated), the inhibition is 4.7% (inactive).

`CN(C)c1nc(N)nc(Cn2nnc(-c3ccc(C(F)(F)F)cc3)n2)n1`: the inhibition is 4% (inactive).

Take `Cc1cccc(-n2cnc(C(=O)NNC(=S)Nc3ccccc3)c2)n1`: the inhibition was 84.4% (active).
